Laboratory results published in PubChem BioAssay (NCI).
About 83,000 compounds went through this panel and 20% of them were active in at least one assay; those are over-represented in the sample as a whole.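 The test compound was applied at a single concentration to cells in 96-well plates for 48 hours, and percent growth was recorded.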 Values without a mark were called inactive. The source made the active and inactive calls. How the source made its calls: active means growth percent below 10; inactive means the rest.

tested on: HL-60(TB) leukemia; test: NCI-60 one-dose screen, 48 h (100 = growth as untreated, 0 = no growth, -100 = all killed); settings: 10 µM unless noted

Q: `O=C1OC(Oc2ccccc2)(c2ccccc2)c2ccccc21` (stereo not given) was tested. Which growth did it give?
A: Its growth is 83.8%.

Q: Which growth does the source give for `CC1=C2[C@@H](CC1)[C@]1(C)O[C@@](C(C)C)(C[C@H]1OC(=O)CO)[C@H]2OC(=O)C1CC1c1ccccc1` (stereo not given in full) here?
A: Its growth is 89.8%.

Q: For `Cc1ccccc1NC(=O)c1sc2nc3c(cc2c1N)CCCC3`, which growth is on record?
A: Its growth is 11.8%.

Q: `O=C(Cc1ccc(/C=C/C(=O)c2ncc[nH]2)cc1)Nc1ccc(F)cc1` was tested. Which growth did it give?
A: Its growth is -17.3% (active).

Q: Which growth does the source give for `CCc1cnc2ccccc2c1/C=C/c1ccc(N(C)C)cc1` here?
A: The growth was 12.9%.

Q: With `Cc1cnc(Nc2ccc(OCCN3CCCC3)cc2)nc1Nc1cccc(S(=O)(=O)NC(C)(C)C)c1` as the compound, how does the growth read?
A: The growth was -39.7% (active).

Q: How did the growth turn out when `O=C1c2cccc3cc([N+](=O)[O-])cc(c23)C(=O)N1CCN1CCCC1` was run?
A: Its growth is -54.1% (active).

Q: `COc1ncc(-c2ccc3nccc(C#CCCCCC(=O)O)c3c2)cc1NS(=O)(=O)c1ccc(F)cc1F` was tested. Which growth did it give?
A: Its growth is 26.8%.

Q: How did the growth turn out when `Nc1ncnc2c1N=C(c1ccc3c(c1)OCO3)CC(c1ccc([N+](=O)[O-])cc1)N2` (stereo not given) was run?
A: The growth was 88.7%.

Q: `COc1ccc(/C=C/C(=O)c2c(O)c(C)c(O)c3c2OC2=CC(O)=C(C(C)=O)C(=O)[C@]23C)cc1` was tested. Which growth did it give?
A: The growth was -34.6% (active).

Q: How did the growth turn out when `CC(C)n1cc(C2=C(c3cccc4ccccc34)C(=O)NC2=O)c2cc(Br)ccc21` was run?
A: Its growth is 54.1%.

Q: With `CSc1nc(-c2ccco2)c2c(N)[nH]nc2n1` as the compound, how does the growth read?
A: The growth was 82.9%.

Q: How did the growth turn out when `O=C(Nc1ccc(F)cc1)Nc1ccc(Br)c(C(F)(F)F)c1` was run?
A: The growth was -41.9% (active).

Q: `Cc1nc2cccc(NCCCCC(=O)NO)c2c(=O)n1-c1ccccc1` was tested. Which growth did it give?
A: Its growth is 42.8%.

Q: For `c1ccc2c(-c3nc4ccccc4[nH]3)cccc2c1`, which growth is on record?
A: The growth was -3.88% (active).

Q: `CCCCCCCCCCCCNCCCc1ccccc1` was tested. Which growth did it give?
A: The growth was 32.3%.

Q: How did the growth turn out when `OC(CBr)c1ccnc2ccccc12` (stereo not given) was run?
A: Its growth is 100%.

Q: With `c1ccc(COCC[P+](c2ccccc2)(c2ccccc2)c2ccccc2)cc1` as the compound, how does the growth read?
A: The growth was -52.2% (active).

Q: `COc1ccc(N(C)c2nc(Cl)nc3ccn(C)c23)cc1` was tested. Which growth did it give?
A: The growth was -35.3% (active).

Q: For `NC(=O)c1cccc(-n2ccc3cc(NC(=O)Nc4cc(C(F)(F)F)cc(C(F)(F)F)c4)ccc32)n1`, which growth is on record?
A: Its growth is 39.3%.

Q: Which growth does the source give for `COc1cc2nc3cc([N+](=O)[O-])ccc3c(NCCNCC(C)O)c2cc1OC` (stereo not given) here?
A: The growth was -16.8% (active).

Q: `Cc1ccc(CN2CCC(C(=O)Nc3ccc(-c4cc5ccccc5[nH]4)cc3)CC2)o1` was tested. Which growth did it give?
A: The growth was 13.7%.

Q: Which growth does the source give for `O=C(NC(Cc1nnc2n(Cc3ccccc3)c(=O)c3c4c(sc3n12)CCCC4)c1ccc(Cl)cc1)c1ccccc1` (stereo not given) here?
A: The growth was 78.5%.

Q: How did the growth turn out when `CCCCSCC(=O)c1ccccc1` was run?
A: The growth was 63.4%.

Q: `c1ccc([I+]c2ccccc2)cc1` was tested. Which growth did it give?
A: Its growth is 52%.

Q: How did the growth turn out when `O=C(O)c1cc([N+](=O)[O-])ccc1Cl` was run?
A: Its growth is 104%.

Q: `COc1c(C)c2c(c(O)c1C/C=C(\C)CCC(=O)OCCN1CCOCC1)C(=O)OC2` was tested. Which growth did it give?
A: The growth was 36.7%.

Q: With `Cc1cc(C)c(C(=O)OC(C)CNC2CCCCC2)c(C)c1` (stereo not given) as the compound, how does the growth read?
A: Its growth is 87.5%.

Q: `Fc1ccc2c(CN3CCO[C@H](COc4cccc(Cl)c4)C3)c[nH]c2c1` was tested. Which growth did it give?
A: Its growth is 27.1%.

Q: With `COc1ccc(-c2cc(C(=O)Nc3ccc(Br)cc3)nc3[nH]c(=O)sc23)cc1` as the compound, how does the growth read?
A: The growth was 25.5%.

Q: `Nc1nc(-c2ccccc2)cs1` was tested. Which growth did it give?
A: Its growth is 115%.

Q: How did the growth turn out when `COc1cc(CNCCCN2C(=O)c3ccc4c5c(ccc(c35)C2=O)C(=O)N(CCCNCc2cc(OC)c(OC)c(OC)c2)C4=O)cc(OC)c1OC` was run?
A: The growth was -35.8% (active).

Q: How did the growth turn out when `COc1cc(-c2csc(NC(=O)c3ccc(N4CCOCC4)c(C(F)(F)F)c3)n2)cc(OC)c1OC` was run?
A: The growth was 15.6%.

Q: With `CN1CCN(c2ccc(-c3cnc4c(-c5csc6ccccc56)cnn4c3)cc2)CC1` as the compound, how does the growth read?
A: Its growth is 9.53% (active).

Q: `Oc1cccc2c1NCCC2` was tested. Which growth did it give?
A: Its growth is 7.84% (active).

Q: With `COc1cc(/C=C2\C(=O)Nc3cc(C)c(O)cc32)cc(OC)c1OC` as the compound, how does the growth read?
A: The growth was 46.7%.

Q: With `COc1ccc(C(=O)c2sc3nc(C)cc(C)c3c2N)cc1OC` as the compound, how does the growth read?
A: Its growth is 97.3%.

Q: With `CC(C)/C=N/NC(N)=S` as the compound, how does the growth read?
A: The growth was 104%.

Q: `COc1c(C(=O)/C=C/c2ccc(C)o2)c(O)cc2occc12` was tested. Which growth did it give?
A: Its growth is 44.6%.

Q: `COc1cc2nc3cc([N+](=O)[O-])ccc3c(NCCNCC(C)(C)O)c2cc1OC` was tested. Which growth did it give?
A: Its growth is -12.8% (active).
